GLP1R ag – GLP-1 receptor (human) agonism | P43220 | HEK293 GLP-1R CRE-luciferase, luminescence, 4-6 h; cells express a hypersensitive GLP-1R form | Potency, µM (series often up to 45.6 µM), inactives show at the top dose activation, usual class: activators | 0.007% of 380,000 active; also: % of control where 0% means no effect
GLP1R inv ag – acts as inverse agonist at human GLP-1 receptor; P43220; 1.6% of 410,000 active; AID 624417; Potency, µM (titrated, usually from 38.3 µM), inactives show top-dose activity change, negative = inhibition, usual class: inhibitors; HEK293 GLP-1R CRE-luciferase, luminescence, 24 h; GLP-1R form is constitutively active; also: % is scaled to controls: 0 for no effect and ±100 for the full control effect; nearly all actives have a fitted effect of over 55% in size
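Using stably transfected HEK293 (constitutively active GLP-1R, cAMP-luciferase reporter), compounds were incubated 24 hr and luciferase measured by luminescence.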
HEK293 tox – cytotoxicity counter-screen for GLP-1 receptor inverse agonists; HEK293 cAMP-luciferase reporter cells, luminescence, 24 h; Potency, µM (series often up to 38.3 µM), inactives show at the top dose activity change, negative = inhibition, hits mostly inhibitors; 0.13% of 410,000 active; AID 624418;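 also: loss of luciferase light is scored as toxicity; % is scaled to controls: 0 for no effect and ±100 for the full control effect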
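Compound-treated cells are incubated 24 hr at 37 deg C under 5% CO2 after a 12 hour attachment period, then luciferase detection reagent is added and luminescence is measured following 12 min at room temperature; lowered signal indicates toxicity.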
PTHR1 ag – agonists of human PTHR1 parathyroid hormone receptor; HEK293 GP2 PTHR1 cells, GloSensor cAMP luminescence, 1 h; Potency, µM (highest dose often 115 µM), inactives show at the highest dose activation, usual class: activators; Q03431; AID 743266; 0.075% of 410,000 active; also: nearly all actives have a fitted effect of over 55% in size
Target sequence (Q03431 whole entry, looked up): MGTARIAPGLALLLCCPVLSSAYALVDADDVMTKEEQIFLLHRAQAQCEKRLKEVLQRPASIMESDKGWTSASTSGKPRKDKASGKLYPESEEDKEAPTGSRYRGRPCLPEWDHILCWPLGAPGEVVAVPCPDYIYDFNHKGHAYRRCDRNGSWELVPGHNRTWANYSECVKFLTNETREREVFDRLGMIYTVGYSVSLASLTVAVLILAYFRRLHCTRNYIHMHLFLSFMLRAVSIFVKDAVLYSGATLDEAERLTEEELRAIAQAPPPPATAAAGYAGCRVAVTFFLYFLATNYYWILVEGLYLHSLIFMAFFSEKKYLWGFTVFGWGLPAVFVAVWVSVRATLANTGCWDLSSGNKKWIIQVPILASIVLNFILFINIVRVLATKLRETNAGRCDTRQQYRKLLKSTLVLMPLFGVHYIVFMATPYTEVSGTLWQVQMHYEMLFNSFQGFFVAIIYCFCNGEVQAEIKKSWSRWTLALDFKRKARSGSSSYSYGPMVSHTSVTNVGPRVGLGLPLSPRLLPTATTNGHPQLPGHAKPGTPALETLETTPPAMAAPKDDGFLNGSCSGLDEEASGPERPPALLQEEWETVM
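HEK-293-derived GP2 cells expressing PTHR1 and a GloSensor cAMP reporter, 3,000/well, plated overnight, given luciferin plus IBMX (each 0.5 mM as added) for 1 h at 37 °C, then compound for 1 h at 37 °C. Luminescence was read after 15 min at room temperature.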
* hit, by the source's call; i = inactive; ? = inconclusive; nt = no result shown; [ ] = remark or other dose. The list is not random: actives were taken first. Their share in the collection is about 1.7%. Calls follow the shape of the dose curve; as a rule, active = well fitted curve in the direction sought with a large enough effect; inconclusive = small, poorly fitted or top-dose-only effect, or another doubt; inactive = no such curve, though single readings can be large; an effect the other way counts as inactive or inconclusive. Potency is read from the fitted curve at half-maximal effect.

SMILES | GLP1R ag | GLP1R inv ag | HEK293 tox | PTHR1 ag
Cc1oc2c(c1C(=O)c1ccccc1)C(=O)C(=O)c1ccccc1-2 | -50.5% | 4.47µM* | ? | -12.1%
CCCCNC(=O)Nc1ccccc1C(=O)NCCC | -3.9% | 0.0% | -26.1% | -2.4%[57.5 µM]
COc1cccc2cc(CC(=O)c3ccccc3)c(=O)oc12 | 4.7% | 20.1% | 4.9% | -17.0%
COc1ccc(N2CCN(S(=O)(=O)c3ccc(F)c(C(=O)Nc4ccccc4Cl)c3)CC2)cc1 | nt | 4.3% | -11.0% | -24.9%
COc1ccccc1CNC(=O)C12CC3CC(CC(C3)C1)C2 | 3.7% | 11.2µM* | -16.2% | i
COc1ccc(C(=O)Nc2ccc(OCC(F)(F)C(F)F)c(C(F)(F)F)c2)cc1OC | 1.6% | 3.98µM* | -23.9% | -92.3%
CCCNC1=C(N(C(C)=O)c2cccc(F)c2)C(=O)c2ccccc2C1=O | -39.6% | 8.91µM* | ? | i
CC(C)CC(=O)NC(c1ccccc1Cl)c1c(O)ccc2ccccc12 (configuration not stated) | -4.8% | 8.91µM* | -32.8% | i
COc1cc2c(cc1Cl)/C(=C\CCN(C)C)c1ccccc1S2 | -17.2% | 10µM* | ? | -12.7%
CCCCOc1ccc(C(=O)NCC(=O)N2CCN(C(=O)c3ccco3)CC2)cc1 | -4.7% | -22.2% | ? | -29.8%
CN1/C(=C\C(=O)Nc2ccc(Cl)cc2)C(C)(C)c2ccccc21 | 17.1% | 10µM* | -26.0% | -28.0%
COc1cccc(C(C(=O)NC2CCCC2)N2CCN(c3cc(C)ccc3C)CC2)c1OC (configuration not stated) | nt | 8.91µM* | -8.3% | i
COc1ccc(-c2cc3nc(-c4ccccc4)cc(N4CCC(O)CC4)n3n2)cc1 | 12.8% | 7.94µM* | ? | -5.3%
CC(C)CNC(=O)c1nc(-c2ccccc2)n(-c2ccccc2)n1 | 3.6% | 12.6µM* | -9.2% | -9.0%[57.5 µM]
CCc1cc(C(=O)N2CCc3c([nH]c4ccccc34)C2c2ccc(OC)cc2F)no1 (configuration not stated) | 9.7% | ? | 0.8% | -3.1%
O=P(O)(O)OC[C@H]1O[C@](O)(COP(=O)(O)O)[C@@H](O)[C@@H]1O | -0.8% | nt | nt | nt
Cc1ccc(-n2nnnc2SCCNS(=O)(=O)c2ccccc2)cc1C | 4.0% | 11.2µM* | 3.6% | 27.9%[57.5 µM]
FC(F)(F)c1nc(-c2cccs2)ncc1-c1nnnn1-c1ccc(Cl)cc1 | -14.6% | 7.08µM* | -29.2% | i
c1ccc(-c2cc3nc(NCC4CC4)nc(NCC4CCCCC4)c3s2)cc1 | -4.7% | 2µM* | ? | -73.6%
O=C(Nc1ccc(OC(F)(F)F)cc1)N1CCc2nc(NCc3cccc(Oc4ccccc4)c3)ncc2C1 | 8.1% | -63.1% | -17.0% | -91.2%
Cc1ccc(S(=O)(=O)N(C)C)cc1NC(=O)Nc1ccccc1F | 3.5% | -10.9% | -0.2% | i
CCOC(=O)c1ccc(NC(=O)Cn2cc(C(=O)C3CC3)c3ccccc32)cc1 | nt | -11.5% | 2.3% | -54.9%
CCn1cc(C(=O)N2CCN(c3ccc(F)cc3)CC2)c(=O)c2cc(S(=O)(=O)N3CCOCC3)ccc21 | -1.6% | 7.9% | 4.3% | ?
O=C(N/N=C/c1cc([N+](=O)[O-])ccc1O)c1ccc2c(c1)OCCO2 | -2.5% | ? | 3.55µM* | i
CCN1CC(CN(C)Cc2nc(COc3ccccc3)no2)CC1=O (configuration not stated) | 3.0% | 11.4% | 9.4% | i
SMILES | GLP1R ag | GLP1R inv ag | HEK293 tox | PTHR1 ag
CN(C)CCN(C(=O)c1ccc(S(=O)(=O)N2CCCC2)cc1)c1nc2ccc(Br)cc2s1 | -4.2% | 5.62µM* | 62.3% | i
Cc1ccc(C(=O)N(CCc2ccccc2)Cc2ccccc2)cc1S(=O)(=O)N1CCOCC1 | 5.4% | 10µM* | -10.5% | -23.7%
CCCc1ccc(C(=O)NNC(=O)c2ccc(Cl)cc2)cc1 | 0.7% | 0.2% | -13.2% | i
COc1cccc(NC(=O)N2CCc3nc(NCc4cccc(Oc5ccccc5)c4)ncc3C2)c1 | -0.8% | 10µM* | -22.1% | -87.1%
O=C(/C=C/NNC(=O)c1ccc(Br)cc1)c1ccccc1 | -8.8% | ? | ? | -12.8%[57.5 µM]
CC(=O)C[C@H]1[C@H](O[C@H]2[C@H](OC(C)C(=O)N[C@@H](C)C(=O)N[C@H](CCC(=O)N[C@@H](CCCCN)C(=O)N[C@H](C)C(=O)O)C(N)=O)[C@@H](NC(=O)O)C(O)O[C@@H]2CO)O[C@H](CO)[C@@H](O)[C@@H]1O (some centres not stated) | 16.2% | nt | nt | nt
O=C1NC[C@H](c2ccccc2)OC(=O)[C@@H](Cc2ccc(F)cc2)C/C=C\C[C@H]1CC(=O)N(CCO)Cc1ccccc1 | -11.3% | -4.1% | 3.2% | -41.3%
COC(=O)NCC(c1ccco1)N1CCN(c2ccc(F)cc2)CC1 (configuration not stated) | 4.8% | -12.4% | -11.0% | i
Fc1cccc(C2NN=C(c3ccccc3)S2)c1 (configuration not stated) | 9.3% | 2.7% | 1.2% | ?
COc1ccc(Cc2cnc(N)nc2N)cc1OC | -2.3% | nt | nt | nt
O=C(NCC(c1ccco1)N1CCc2ccccc21)c1cccc([N+](=O)[O-])c1 (configuration not stated) | 22.8% | 10µM* | -5.1% | i
Cc1ccccc1OCCC(=O)Nc1ccc(S(=O)(=O)N(C)C2CCN(C)CC2)cc1 | 4.8% | ? | -2.4% | i
Cc1ccc2ccc(C(Nc3ccccc3)c3ccccc3)c(O)c2n1 (configuration not stated) | nt | 6.31µM* | 5.5% | -74.6%
O=C(O)CSc1nnc(COc2ccccc2)n1-c1ccccc1 | -4.1% | 7.4% | -20.9% | i
O=[N+]([O-])c1cc(S(=O)(=O)N2CCCCCC2)ccc1Cl | -5.5% | ? | 11.2µM* | -45.0%
CN1CCC(N(C)S(=O)(=O)c2ccc(NC(=O)COc3cccc(Cl)c3)cc2)CC1 | 1.7% | 2.82µM* | -5.2% | -3.3%
O=C(Cn1cc(SCc2ccc(C(F)(F)F)cc2)c2ccccc21)N1CCCCCC1 | nt | 7.08µM* | 0.3% | -26.9%
Cc1cc(NS(=O)(=O)c2ccc3nc(-c4ccccc4)[nH]c3c2)ccc1Br | -7.3% | ? | -10.9% | -42.1%
O=C(Nc1ccc2c(c1)OCCO2)c1ccc(Cl)c(Cl)c1 | 0.0% | -6.6% | -5.8% | -13.3%
Cc1cc(O)c2c(C)c(CC(=O)N3CCN(C(=O)C4COc5ccccc5O4)CC3)c(=O)oc2c1 (configuration not stated) | -0.4% | 6.31µM* | 12.0% | -43.5%
COc1ccc(NS(=O)(=O)c2cccc(C(=O)NCC3(N4CCCCC4)CCCCC3)c2)cc1 | -13.6% | 16.5% | 25.3% | i
CCN(c1ccccc1)S(=O)(=O)c1cc(C(=O)NCC(c2ccc(OC)cc2)N(C)C)ccc1C (configuration not stated) | 1.4% | 11.2µM* | -6.5% | -27.0%

Source: PubChem
